What was measured:
[1] = system: Vero E6 infected with SARS-CoV-2; assay: inhibition of SARS-CoV-2 cytopathic effect; higher = more antiviral protection, active = above 15; settings: 48 h
[2] = system: Vero E6 infected with SARS-CoV-2; assay: morphology score (similarity to uninfected cells); higher = more like uninfected cells; settings: 24 h

Structure (SMILES): CC(=O)[C@H]1CC[C@H]2[C@@H]3CC[C@H]4C[C@](C)(O)CC[C@]4(C)[C@H]3CC[C@]12C [ganaxolone]
- inhibition of SARS-CoV-2 cytopathic effect ([1]; 1 nM): -0.23% (inactive)
- inhibition of SARS-CoV-2 cytopathic effect ([1]; 8.33 nM): 4.47% (inactive)
- inhibition of SARS-CoV-2 cytopathic effect ([1]; 100 nM): 1.85% (inactive)
- inhibition of SARS-CoV-2 cytopathic effect ([1]; 833.33 nM): 0.7% (inactive)
- inhibition of SARS-CoV-2 cytopathic effect ([1]; 10000 nM): 0.84% (inactive)

Structure (SMILES): CCS(=O)(=O)N1CCC([C@@H](C)n2c(C)c(C(=O)NCc3c(OC)cc(C)[nH]c3=O)c3ccccc32)CC1
- inhibition of SARS-CoV-2 cytopathic effect ([1]; 1 nM): 0.38% (inactive)
- inhibition of SARS-CoV-2 cytopathic effect ([1]; 8.33 nM): 2.34% (inactive)
- inhibition of SARS-CoV-2 cytopathic effect ([1]; 100 nM): 0.88% (inactive)
- inhibition of SARS-CoV-2 cytopathic effect ([1]; 833.33 nM): 0.2% (inactive)
- inhibition of SARS-CoV-2 cytopathic effect ([1]; 10000 nM): -1.12% (inactive)

Structure (SMILES): CCCCCCOC(=O)NC(=N)c1ccc(NCc2nc3cc(C(=O)N(CCC(=O)OCC)c4ccccn4)ccc3n2C)cc1 [dabigatran-etexilate]
- inhibition of SARS-CoV-2 cytopathic effect ([1]; 1 nM): 1% (inactive)
- inhibition of SARS-CoV-2 cytopathic effect ([1]; 8.33 nM): 2.6% (inactive)
- inhibition of SARS-CoV-2 cytopathic effect ([1]; 100 nM): 1.5% (inactive)
- inhibition of SARS-CoV-2 cytopathic effect ([1]; 833.33 nM): 1.44% (inactive)
- inhibition of SARS-CoV-2 cytopathic effect ([1]; 10000 nM): -2.8% (inactive)

Structure (SMILES): C1N2CN3CN1CN(C2)C3 [methenamine]
- inhibition of SARS-CoV-2 cytopathic effect ([1]; 1 nM): -3.74% (inactive)
- inhibition of SARS-CoV-2 cytopathic effect ([1]; 8.33 nM): 0.58% (inactive)
- inhibition of SARS-CoV-2 cytopathic effect ([1]; 100 nM): -1.64% (inactive)
- inhibition of SARS-CoV-2 cytopathic effect ([1]; 833.33 nM): -0.2% (inactive)
- inhibition of SARS-CoV-2 cytopathic effect ([1]; 10000 nM): -1.08% (inactive)

Structure (SMILES): O=C1NCCN1CCN1CCC(c2cn(-c3ccc(F)cc3)c3ccc(Cl)cc23)CC1 [sertindole]
- inhibition of SARS-CoV-2 cytopathic effect ([1]; 1 nM): -2.53% (inactive)
- inhibition of SARS-CoV-2 cytopathic effect ([1]; 8.33 nM): -4.63% (inactive)
- inhibition of SARS-CoV-2 cytopathic effect ([1]; 100 nM): -2.36% (inactive)
- inhibition of SARS-CoV-2 cytopathic effect ([1]; 833.33 nM): -5.98% (inactive)
- inhibition of SARS-CoV-2 cytopathic effect ([1]; 10000 nM): -11.3% (inactive)

Structure (SMILES): CC1CS(=O)(=O)CCN1/N=C/c1ccc([N+](=O)[O-])o1 (configuration not stated) [nifurtimox]
- inhibition of SARS-CoV-2 cytopathic effect ([1]; 1 nM): -0.09% (inactive)
- inhibition of SARS-CoV-2 cytopathic effect ([1]; 8.33 nM): 0.8% (inactive)
- inhibition of SARS-CoV-2 cytopathic effect ([1]; 100 nM): -1.28% (inactive)
- inhibition of SARS-CoV-2 cytopathic effect ([1]; 833.33 nM): 2.01% (inactive)
- inhibition of SARS-CoV-2 cytopathic effect ([1]; 10000 nM): 1.23% (inactive)

Structure (SMILES): CON(C)C(=O)[C@H](O)[C@H](Cc1ccccc1)NC(=O)c1cc2cc(Cl)ccc2[nH]1
- inhibition of SARS-CoV-2 cytopathic effect ([1]; 1 nM): -0.47% (inactive)
- inhibition of SARS-CoV-2 cytopathic effect ([1]; 8.33 nM): 0.53% (inactive)
- inhibition of SARS-CoV-2 cytopathic effect ([1]; 100 nM): 1.7% (inactive)
- inhibition of SARS-CoV-2 cytopathic effect ([1]; 833.33 nM): 1.24% (inactive)
- inhibition of SARS-CoV-2 cytopathic effect ([1]; 10000 nM): 4.39% (inactive)

Structure (SMILES): CC(C)(Oc1ccc(CCNC(=O)c2ccc(Cl)cc2)cc1)C(=O)O [bezafibrate]
- inhibition of SARS-CoV-2 cytopathic effect ([1]; 1 nM): -1.42% (inactive)
- inhibition of SARS-CoV-2 cytopathic effect ([1]; 8.33 nM): 0.91% (inactive)
- inhibition of SARS-CoV-2 cytopathic effect ([1]; 100 nM): -1.38% (inactive)
- inhibition of SARS-CoV-2 cytopathic effect ([1]; 833.33 nM): 0.02% (inactive)
- inhibition of SARS-CoV-2 cytopathic effect ([1]; 10000 nM): -0.38% (inactive)

Structure (SMILES): C[C@]12CC[C@H](O)CC1=CC[C@@H]1[C@@H]2CC[C@]2(C)C(=O)CC[C@@H]12 (10 µM)
- morphology score [2]: 0.0986

Structure (SMILES): CC(C)(S)C(=O)N[C@@H](CS)C(=O)O [bucillamine]
- inhibition of SARS-CoV-2 cytopathic effect ([1]; 1 nM): 0.66% (inactive)
- inhibition of SARS-CoV-2 cytopathic effect ([1]; 8.33 nM): 4.25% (inactive)
- inhibition of SARS-CoV-2 cytopathic effect ([1]; 100 nM): 5.04% (inactive)
- inhibition of SARS-CoV-2 cytopathic effect ([1]; 833.33 nM): 3.9% (inactive)
- inhibition of SARS-CoV-2 cytopathic effect ([1]; 10000 nM): -4% (inactive)

Structure (SMILES): CN1CCC[C@@H](CC2c3ccccc3Sc3ccccc32)C1 (racemic) [metixene]
- inhibition of SARS-CoV-2 cytopathic effect ([1]; 1 nM): -0.25% (inactive)
- inhibition of SARS-CoV-2 cytopathic effect ([1]; 8.33 nM): 1.09% (inactive)
- inhibition of SARS-CoV-2 cytopathic effect ([1]; 100 nM): 1.62% (inactive)
- inhibition of SARS-CoV-2 cytopathic effect ([1]; 833.33 nM): -0.01% (inactive)
- inhibition of SARS-CoV-2 cytopathic effect ([1]; 10000 nM): 42.2% (active)

Structure (SMILES): Cc1cc(-c2ccc(/N=N/c3ccc4c(S(=O)(=O)O)cc(S(=O)(=O)O)c(N)c4c3O)c(C)c2)ccc1/N=N/c1ccc2c(S(=O)(=O)O)cc(S(=O)(=O)O)c(N)c2c1O [evans-blue]
- inhibition of SARS-CoV-2 cytopathic effect ([1]; 1 nM): -1.16% (inactive)
- inhibition of SARS-CoV-2 cytopathic effect ([1]; 8.33 nM): -4.89% (inactive)
- inhibition of SARS-CoV-2 cytopathic effect ([1]; 100 nM): 2.16% (inactive)
- inhibition of SARS-CoV-2 cytopathic effect ([1]; 833.33 nM): -0.35% (inactive)
- inhibition of SARS-CoV-2 cytopathic effect ([1]; 10000 nM): -17.6% (inactive)

Structure (SMILES): CN1[C@@H]2CC[C@H]1C[C@@H](OC(=O)C(CO)c1ccccc1)C2 (some centres not stated)
- inhibition of SARS-CoV-2 cytopathic effect ([1]; 1 nM): -2.22% (inactive)
- inhibition of SARS-CoV-2 cytopathic effect ([1]; 8.33 nM): -2.93% (inactive)
- inhibition of SARS-CoV-2 cytopathic effect ([1]; 100 nM): 1.96% (inactive)
- inhibition of SARS-CoV-2 cytopathic effect ([1]; 833.33 nM): 0.7% (inactive)
- inhibition of SARS-CoV-2 cytopathic effect ([1]; 10000 nM): 0.64% (inactive)

Structure (SMILES): O=C(O)CNC(=O)C1C(=O)N(C2CCCCC2)C(=O)N(C2CCCCC2)C1=O [daprodustat]
- inhibition of SARS-CoV-2 cytopathic effect ([1]; 1 nM): -0.26% (inactive)
- inhibition of SARS-CoV-2 cytopathic effect ([1]; 8.33 nM): 1.23% (inactive)
- inhibition of SARS-CoV-2 cytopathic effect ([1]; 100 nM): 2.21% (inactive)
- inhibition of SARS-CoV-2 cytopathic effect ([1]; 833.33 nM): 2.38% (inactive)
- inhibition of SARS-CoV-2 cytopathic effect ([1]; 10000 nM): -0.29% (inactive)

Structure (SMILES): C=CCN1CC[C@]23c4c5ccc(O)c4O[C@H]2C(=O)CC[C@@]3(O)[C@H]1C5
- inhibition of SARS-CoV-2 cytopathic effect ([1]; 1 nM): -1.98% (inactive)
- inhibition of SARS-CoV-2 cytopathic effect ([1]; 8.33 nM): 1.85% (inactive)
- inhibition of SARS-CoV-2 cytopathic effect ([1]; 100 nM): 1.15% (inactive)
- inhibition of SARS-CoV-2 cytopathic effect ([1]; 833.33 nM): 3.34% (inactive)
- inhibition of SARS-CoV-2 cytopathic effect ([1]; 10000 nM): 0.28% (inactive)

Structure (SMILES): C[C@H](N/C(=N/C#N)Nc1cccc2ncccc12)c1ccccc1
- inhibition of SARS-CoV-2 cytopathic effect ([1]; 1 nM): -1.75% (inactive)
- inhibition of SARS-CoV-2 cytopathic effect ([1]; 8.33 nM): -2.48% (inactive)
- inhibition of SARS-CoV-2 cytopathic effect ([1]; 100 nM): -3.44% (inactive)
- inhibition of SARS-CoV-2 cytopathic effect ([1]; 833.33 nM): 1.32% (inactive)
- inhibition of SARS-CoV-2 cytopathic effect ([1]; 10000 nM): 1.97% (inactive)

Structure (SMILES): CC(=O)N[C@H]1[C@H]([C@H](O)[C@H](O)CO)OC(O)(C(=O)O)C[C@@H]1O (mixture of isomers) [aceneuramic-acid]
- inhibition of SARS-CoV-2 cytopathic effect ([1]; 1 nM): -6.31% (inactive)
- inhibition of SARS-CoV-2 cytopathic effect ([1]; 8.33 nM): 1.91% (inactive)
- inhibition of SARS-CoV-2 cytopathic effect ([1]; 100 nM): -1.39% (inactive)
- inhibition of SARS-CoV-2 cytopathic effect ([1]; 833.33 nM): -2.36% (inactive)
- inhibition of SARS-CoV-2 cytopathic effect ([1]; 10000 nM): -0.15% (inactive)

— the supplement of paper PMC13380429
